{
  "source": "PubChem BioAssay AID463195",
  "about": "(Sanford-Burnham Center for Chemical Genomics, 2010)",
  "note": "Hit rate of the full screen: of about 330,000 compounds, about 4,600 (1.4%) were called active. The sample holds actives, similar compounds and a random draw of the others, so the mix is not that of the screen. Unmarked numbers belong to inactive results.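 The calls were made as follows: active = inhibition of 40% or more at the single tested concentration; inactive = the rest.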",
  "data": [
    {"assay": "wild-type TIM10 yeast growth inhibition – luminescence, uHTS, counter-screen for tim10-1 yeast inhibitor project, primary screen (AID 463195);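 also: wild-type TIM10 isogenic control strain grown at permissive 25 °C; 0% = DMSO yeast wells and 100% = minimal medium wells without yeast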", "settings": "S. cerevisiae TIM10 strain growth, BacTiter-Glo luminescence, 24 h; at 10 µM; active compounds read high", "values": [
      {"compound": "CCN(CC)P(=O)(Nc1ccc(SC(F)F)cc1)c1ccc(N(C)C)cc1NC(=O)c1ccco1", "note": "(centres undefined)", "inhibition": "19%"},
      {"compound": "O=C(Nc1ccc2oc(-c3ccc4ccccc4c3)nc2c1)c1cccs1", "inhibition": "0.529%"},
      {"compound": "CC(C)NC(=O)NC(=O)CSc1nnc(-c2ccccc2F)n1N", "inhibition": "5.49%"},
      {"compound": "Cc1cc(Cl)nc(NC(=O)Nc2cccc(Cl)c2)n1", "inhibition": "3.22%"},
      {"compound": "Cc1ccoc1C(=O)Nc1cccc(Oc2ccccc2)c1", "inhibition": "55.2% (active)"},
      {"compound": "Cc1cccc(/C=N/NC(=O)CNc2cccc3ccccc23)n1", "inhibition": "8.82%"},
      {"compound": "COCC1CCCN(Cc2cn[nH]c2-c2cc3ccccc3o2)C1", "note": "(centres undefined)", "inhibition": "-1.56%"},
      {"compound": "COC(=O)c1ccc(C2C3=C(Nc4nnnn42)c2ccccc2OC3)cc1", "note": "(centres undefined)", "inhibition": "27.5%"},
      {"compound": "O=C(OCCOCn1cc(Br)c(=O)[nH]c1=O)c1ccccc1", "inhibition": "-12.6%"},
      {"compound": "COc1ccc(S(=O)(=O)NC(C)c2ccccc2)cc1C(=O)N1CCCCC1", "note": "(centres undefined)", "inhibition": "13.1%"},
      {"compound": "O=C1N(c2ccccc2)C(=Nc2ccccc2)SC12CC2", "inhibition": "13.6%"},
      {"compound": "C=CCn1c(Cn2nnc3ccccc32)nnc1SCC(=O)N/N=C/c1cc(Br)cc(OC)c1O", "inhibition": "-12.4%"},
      {"compound": "CC(C)n1c(O)c(N=Nc2ccccn2)c2ccccc21", "inhibition": "3.1%"},
      {"compound": "Cc1nc(-c2ccc(NC(=O)c3cccs3)cc2)cs1", "inhibition": "49.5% (active)"},
      {"compound": "N#CCC(=O)N/N=C/c1cn(Cc2ccc3ccccc3c2)c2ccccc12", "inhibition": "-20.2%"},
      {"compound": "Cc1ccc2nc(N3CCN(C(=O)c4ccco4)CC3)sc2c1", "inhibition": "-6.8%"},
      {"compound": "COC(=O)c1c(NC(=O)CCN2CCOCC2)sc2c1CCCC2", "inhibition": "9.98%"},
      {"compound": "CCC(C)NC(=O)c1nn(C)c(=O)c2ccccc12", "note": "(centres undefined)", "inhibition": "1.61%"},
      {"compound": "COC(=O)c1ccc(-n2cnc3ccccc32)nc1", "inhibition": "10.4%"},
      {"compound": "Cc1ccc(N(C(=O)c2sc(C)nc2C)C(C(=O)NC(C)(C)C)c2ccncc2)cc1", "note": "(centres undefined)", "inhibition": "-2.14%"},
      {"compound": "COc1cc(/C=N/NC(=O)c2ccccc2)ccc1OS(=O)(=O)c1ccccc1", "inhibition": "43.1% (active)"},
      {"compound": "COc1ccc(CCNC(=O)c2cnc(Cl)c(Cl)c2)cc1", "inhibition": "-23.1%"},
      {"compound": "Cn1cccc1Cc1nnc(SCC(=O)NCCc2ccccc2)n1-c1ccc(F)cc1", "inhibition": "10.2%"},
      {"compound": "COc1cc2ccccc2cc1C(=O)Nc1ccc(NC(=O)c2cccs2)cc1", "inhibition": "-34.6%"},
      {"compound": "Cc1cc(NC(=O)CSc2ncc(C(F)(F)F)cc2Cl)no1", "inhibition": "-8.23%"},
      {"compound": "OC(c1ccccc1)c1nccn1Cc1ccccc1", "note": "(centres undefined)", "inhibition": "8.31%"},
      {"compound": "CCCC1CCC(=NNC(=S)NCCc2ccccc2)CC1", "note": "(centres undefined)", "inhibition": "-23.1%"},
      {"compound": "COc1ccc(C2CC(=O)Oc3ccc(C(C)(C)C)cc32)cc1", "note": "(centres undefined)", "inhibition": "-0.738%"},
      {"compound": "COc1ccc(N2C(=O)CC(SC(C)C)C2=O)cc1", "note": "(centres undefined)", "inhibition": "5.36%"},
      {"compound": "COc1ccc(OC)c(C(=O)c2ccc(C(=O)N3CCN(Cc4csc(C)n4)CC3)cc2)c1", "inhibition": "-9.33%"},
      {"compound": "CC(C)NC(=O)/C(C#N)=C\\c1ccc(N(C)C)c(Br)c1", "inhibition": "55.1% (active)"},
      {"compound": "O=C(c1ccc(F)cc1)C1CCN(Cc2cn[nH]c2-c2ccccc2)CC1", "inhibition": "7.29%"},
      {"compound": "C/C(N)=C(/C#N)C(=O)COC(=O)c1cc(-c2ccc(C)cc2)nc2ccccc12", "inhibition": "23.8%"},
      {"compound": "CC(=O)c1cnc(-c2ccccc2)s1", "inhibition": "12.3%"},
      {"compound": "COC(=O)[C@]1(C)N[C@H](CN(C)C(=O)c2ccc(C(C)(C)C)cc2)[C@@H]2C(=O)N(C)C(=O)[C@@H]21", "inhibition": "3.29%"},
      {"compound": "COC(C[C@@H](O)C[C@H](O)[C@H](C)OCc1ccccc1)OC", "inhibition": "-0.06%"},
      {"compound": "O=C(N/N=C/c1cccnc1)c1ccc(NC(=O)c2ccc(F)cc2)cc1", "inhibition": "-13.1%"},
      {"compound": "CC(C)CNC(=S)Nc1ccc(F)cc1", "inhibition": "8.49%"},
      {"compound": "Cc1csc(NC(=S)Nc2cccc(Cl)c2)n1", "inhibition": "45.7% (active)"},
      {"compound": "CCN(CC(=O)Nc1ccc(OC)cc1)C(=O)CSCc1ccc(C)cc1", "inhibition": "-9.01%"},
      {"compound": "COC(=O)CN1C(=O)C(C)(C)Oc2ccc(C(=O)Nc3cccc(OC)c3)cc21", "inhibition": "-1.11%"},
      {"compound": "Cc1nn(Cc2ccccc2Cl)c(C)c1NC(=O)Cn1nc([N+](=O)[O-])c(Cl)c1C", "inhibition": "2.84%"},
      {"compound": "O=C1Oc2ccccc2C(=O)/C1=C/c1ccccc1O", "inhibition": "61.4% (active)"},
      {"compound": "CC(C)(CCl)C(=O)Nc1ccc(Sc2ccc(F)cc2)cc1", "inhibition": "42.1% (active)"},
      {"compound": "CC(=C/c1ccccc1)/C=N/NC(=O)c1cc(C)oc1C", "inhibition": "9.24%"},
      {"compound": "CCOC(=O)C1Sc2[nH]c(=O)sc2C(c2ccc(Cl)cc2)C1C(=O)OCC", "note": "(centres undefined)", "inhibition": "44.2% (active)"},
      {"compound": "Oc1c(Cl)cc(Cl)c(Cl)c1Cc1c(O)c(Cl)cc(Cl)c1Cl", "inhibition": "90.7% (active)"},
      {"compound": "O=C1C=CC(=O)N1c1ccc(N2CCCCC2)cc1", "inhibition": "73.2% (active)"},
      {"compound": "Cc1cc(C)c2nc(-c3cccnc3)cc(C(=O)Nc3ccc(S(=O)(=O)Nc4onc(C)c4C)cc3)c2c1", "inhibition": "-10%"},
      {"compound": "CCOc1ccccc1NC(=S)NC(=O)CCc1ccccc1", "inhibition": "11.7%"},
      {"compound": "O=C(CCN1C(=O)[C@@H]2Cc3ccccc3CN2C1=O)NCc1ccccc1", "inhibition": "4.78%"},
      {"compound": "O=C(N/N=C\\c1cccc(Br)c1)c1ccccc1-n1cccc1", "inhibition": "51.9% (active)"},
      {"compound": "NS(=O)(=O)c1ccc(CCNC(=S)Nc2ccc(S(N)(=O)=O)cc2)cc1", "inhibition": "1.03%"},
      {"compound": "O=C(CCNS(=O)(=O)c1ccc(Br)cc1)NCC1CCCO1", "note": "(centres undefined)", "inhibition": "-3.43%"},
      {"compound": "COc1nc(Oc2ccc(=O)n(C)n2)nc(N(C)C)n1", "inhibition": "-5.67%"},
      {"compound": "Nc1cccc(S(=O)(=O)Nc2ccc(SC(F)F)cc2)c1", "inhibition": "15.6%"},
      {"compound": "CN1C(=O)c2ccc(C(=O)Nc3ccc(Br)cn3)cc2C1=O", "inhibition": "3.52%"},
      {"compound": "CCOc1c(OC)cccc1C(=O)NCC1(c2ccccc2)CCCC1", "inhibition": "27.6%"},
      {"compound": "CCN(CC)C(=O)COc1coc(CN2CCN(Cc3ccccc3)CC2)cc1=O", "inhibition": "16.8%"}
    ]}
  ]
}
